The panel holds about 83,000 compounds, 20% with a hit somewhere; the sample as a whole holds those more often.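 Cell lines were cultured in 96-well plates, exposed to a single compound concentration, and assessed for percent growth 48 hours later.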 Active and inactive are the calls of the source. How the source made its calls: active means growth percent below 10; inactive means the rest.

The assay has as its system MDA-MB-468 breast. Put plainly: NCI-60 one-dose screen, 48 h (100 = growth as untreated, 0 = no growth, -100 = all killed). As to conditions: 10 µM unless noted.
Take `C[C@]12O[C@H]1[C@H](O)c1c(cc(O)c3c1C(=O)c1cccc(O)c1-3)C2=O`: the growth is 83.3% (inactive). On to `O=C1/C(=C\c2cn(-c3nc(N4CCOCC4)nc(N4CCOCC4)n3)c3ccccc23)c2ccccc2N1c1c(Cl)cccc1Cl`, for which the growth is 17% (inactive). Turning to `CC(C)(C)c1cnc(CSc2cnc(NC(=O)C3CCNCC3)s2)o1`, the growth is -43.7% (active).

Turning to `Oc1ccccc1-c1nc2c3ccccc3c3ccccc3c2o1`, the growth was 83% (inactive).

Take `O=C(CCl)N1c2ccccc2Oc2ccc3ccccc3c21`: the growth is -72.5% (active).

For `Cc1ccc(/C=C2/C(=O)N(C)c3ccc(S(=O)(=O)Nc4ccc(C(C)(C)C)cc4)cc32)s1`, the growth was 63.1% (inactive). Regarding `COc1cc(OC)c(/C=C/S(=O)(=O)Cc2ccc(OC)c(NC(=O)CCC(=O)NO)c2)c(OC)c1`, the growth is 40.4% (inactive).

With `COCc1cnccc1NC1CCCCCC1`, the growth was 102% (inactive). With `COc1ccc(C2CC(c3ccc(Nc4nc(NCCO)nc(N5CCOCC5)n4)cc3)=Nc3c(N)nc(N)nc3N2)cc1` (stereo not given), the growth is 90.3% (inactive).

`Nc1n[nH]c2cccc(C#Cc3cccc(C(=O)Nc4ccc(CN5CCOCC5)c(C(F)(F)F)c4)c3)c12`: the growth is 66% (inactive). `N#Cc1c(-c2ccc(Cl)cc2)nc2c(-c3ccccc3)c(Nc3ccccc3)nn2c1N`: the growth was 53.4% (inactive). The result for `Cc1cc(N(CCCNc2ccnc3cc(Cl)ccc23)Cc2ccccn2)nc(N2CCOCC2)n1` reads 78.8% (inactive); that for `COC(=O)c1ccc2[nH]c(O)c(C(=Nc3ccc(N(C)C(=O)CN4CCN(C)CC4)cc3)c3cccc(OC)c3)c2c1`, 37.3% (inactive). With `CCCCNC(=O)Oc1ccc(/C(=C(\C)c2ccc(Cl)cc2)c2ccc(OCCN3CCCCC3)cc2)cc1`, the growth was 62.9% (inactive). For the compound `Cc1nc2scc(-c3ccc(Cl)cc3)n2c(=O)c1CCN1CCOCC1`, the growth was 112% (inactive).

`O=C(C[N+](=O)[O-])c1ccc(Cl)cc1`: the growth is 112% (inactive).

With `CCC1CN2C(=N1)c1ccccc1-c1cc(Cl)ccc12` (stereo not given), the growth is -7.75% (active).

Consider `CCOC(=O)C1=C(C)N=c2s/c(=C\c3cc(Cl)ccc3O)c(=O)n2C1c1ccc(OC)cc1` (stereo not given), for which the growth is 94.8% (inactive). The result for `C#CCNc1nc(NCCNC(=O)CCl)nc(N(C)CCCCc2ccccc2)n1` reads 86% (inactive); that for `N#Cc1cc(-c2ccnc(Nc3ccc(NC(=O)CCl)cc3)n2)ccc1N1CCCC1`, -45.9% (active). For the compound `c1ccc2nc(N3CCOCC3)c(N3CCCCC3)nc2c1`, the growth was 94% (inactive).

On to `C[N+](C)(CCOC(c1ccccc1)c1ccccc1)CC(=O)OCc1ccccc1`, for which the growth was 100% (inactive). As for `COc1cccc(NC(=O)c2sc3nc4c(cc3c2N)C(=O)CCC4)c1`, the growth is 49.5% (inactive). The result for `Cc1ccc(NCN2C(=O)c3ccccc3C2=O)c(C)n1` reads 98.5% (inactive). With `CC(C)CC1NC(=O)C(CC(C)C)N(CO)C1=O` (stereo not given), the growth was 99.3% (inactive). Consider `O=c1c2cc(-c3ccc(F)cc3F)ccc2n(O)c(=O)n1-c1cccc(C(F)(F)F)c1`, for which the growth was -0.858% (active).

As for `COc1cc(CNC(=O)c2ccsc2Nc2ccnc(C(F)(F)F)c2)ccc1O`, the growth was 95.6% (inactive). Consider `COc1ccc2[nH]c(-c3ccccc3)c(C=C(C#N)C#N)c2c1`, for which the growth is -4.84% (active). `S=C1SCN(Cc2cccs2)CN1Cc1cccs1`: the growth was 40.4% (inactive).

Regarding `Cc1[nH]c(-c2nc3ccccc3[nH]2)c(C)c1C(=O)N1CCc2sccc2C1`, the growth is 70.2% (inactive). In the case of `Nc1c(Br)cc2c(c1Br)Cc1cc([N+](=O)[O-])ccc1-2`, the growth was -54.8% (active). Take `CS(=O)(=O)c1ccc(C(=O)N/N=C/c2ccccc2Cl)cc1`: the growth was 96.1% (inactive). In the case of `Cc1cc(Nc2ncc(Cl)c(Nc3ccccc3S(=O)(=O)C(C)C)n2)c(OC(C)C)cc1C1CCNCC1`, the growth was -78.1% (active). Take `COc1cc(C=C2C(=O)NC(=S)NC2=O)cc(CN2CCCC2)c1O`: the growth is 110% (inactive). As to `N/C(=N\c1nc2c(Br)cccc2s1)C(Br)Br`, the growth is -58.8% (active).

For the compound `c1ccc(COCC[P+](c2ccccc2)(c2ccccc2)c2ccccc2)cc1`, the growth was -10.4% (active). Regarding `CC1=C2[C@@H](CC1)[C@]1(C)O[C@@](C(C)C)(C[C@H]1OC(=O)CO)[C@H]2OC(=O)C1CC1c1ccccc1` (stereo not given in full), the growth was 93.3% (inactive). For `CCOC(=O)c1cc2c(n1Cc1cc(OC)c(OC)c(OC)c1)-c1oncc1CCC2` the value was 15.7% (inactive); for `O=C(O)c1cccc(S(=O)(=O)c2ccccc2)c1`, 94.7% (inactive). For the compound `O=S1(=O)c2ccccc2Oc2ccccc21`, the growth is 96.4% (inactive).

The record behind these values is PubChem BioAssay (NCI).
